Active and inactive are the calls of the source. Unless noted, the rule behind the calls is not given here.
Columns and labels:
[1] = compounds binding Alexa647 anti-His antibody – biochemical, small-molecule microarray, 635 nm fluorescence, artefact control for SMM control protein annotation, primary screen (AID 1128); conditions: higher = more signal;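 note: score merges feature fluorescence with signal-to-noise for each printed compound spot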
[2] = test system: Human papillomavirus type 1a E7 protein (residues 1-88); assay: HPV1a E7 small-molecule binders, primary screen, biochemical, small-molecule microarray, residues 1-88, 635 nm (AID 1129); conditions: small-molecule microarray binding, fluorescence 635 nm; higher = more signal
[3] = biological target: Focal adhesion kinase 1 (Homo sapiens) (UniProt Q05397); assay: PTK2 protein binding on printed compound slides – biochemical, small-molecule microarray, 635/667 nm fluorescence, BSA, DTT, primary screen (AID 1130); conditions: 635 nm fluorescence, higher = more signal;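 note: composite of spot emission at 667 nm and signal to noise over triplicate slides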
Sequence of Focal adhesion kinase 1 (Homo sapiens) (Q05397 whole entry, looked up): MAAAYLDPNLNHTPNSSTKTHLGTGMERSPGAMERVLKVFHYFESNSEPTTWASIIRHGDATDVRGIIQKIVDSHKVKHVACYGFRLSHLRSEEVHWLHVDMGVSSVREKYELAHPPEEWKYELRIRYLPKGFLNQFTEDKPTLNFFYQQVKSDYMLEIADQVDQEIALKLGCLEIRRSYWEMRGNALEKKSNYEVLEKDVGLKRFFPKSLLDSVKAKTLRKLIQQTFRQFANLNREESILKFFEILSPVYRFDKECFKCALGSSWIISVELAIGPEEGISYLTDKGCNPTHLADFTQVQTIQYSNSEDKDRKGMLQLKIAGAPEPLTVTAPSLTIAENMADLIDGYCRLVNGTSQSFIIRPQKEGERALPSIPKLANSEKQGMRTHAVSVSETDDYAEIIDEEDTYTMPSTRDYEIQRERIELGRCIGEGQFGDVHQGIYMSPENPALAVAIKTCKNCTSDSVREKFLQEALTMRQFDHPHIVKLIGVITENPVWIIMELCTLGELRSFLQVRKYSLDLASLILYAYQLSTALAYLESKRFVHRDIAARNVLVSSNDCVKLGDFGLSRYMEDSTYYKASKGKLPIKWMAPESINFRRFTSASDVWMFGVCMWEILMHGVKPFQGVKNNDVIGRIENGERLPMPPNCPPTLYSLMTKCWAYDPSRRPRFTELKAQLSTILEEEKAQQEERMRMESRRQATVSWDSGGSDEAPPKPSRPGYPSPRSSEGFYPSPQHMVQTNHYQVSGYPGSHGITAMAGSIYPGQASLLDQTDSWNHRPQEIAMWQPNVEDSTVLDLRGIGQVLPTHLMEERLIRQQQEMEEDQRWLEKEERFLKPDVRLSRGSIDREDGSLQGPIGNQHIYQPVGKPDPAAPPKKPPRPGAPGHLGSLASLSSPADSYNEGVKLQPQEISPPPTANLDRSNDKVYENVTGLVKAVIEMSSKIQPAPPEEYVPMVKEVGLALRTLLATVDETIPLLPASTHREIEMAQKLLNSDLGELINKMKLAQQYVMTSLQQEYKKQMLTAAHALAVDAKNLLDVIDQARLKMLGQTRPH

[4] = test system: Fibrinogen (Alexa647-labelled); assay: Alexa647-fibrinogen binding to printed small molecules – biochemical, small-molecule microarray, 635/667 nm fluorescence, artefact control for SMM control-protein annotation, profiling panel (AID 1131); conditions: fibrinogen-A647 binding fluorescence, higher = more signal;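 note: z-score merges 667 nm fluorescence with per-spot signal-to-noise over triplicate slides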
[5] = biological target: Follistatin (Homo sapiens) (UniProt P19883); assay: FST protein binding to printed compounds – biochemical, small-molecule microarray, 635/667 nm fluorescence, primary screen (AID 1132); conditions: 635 nm fluorescence, higher = more signal
Sequence of Follistatin (Homo sapiens) (P19883 whole entry, looked up): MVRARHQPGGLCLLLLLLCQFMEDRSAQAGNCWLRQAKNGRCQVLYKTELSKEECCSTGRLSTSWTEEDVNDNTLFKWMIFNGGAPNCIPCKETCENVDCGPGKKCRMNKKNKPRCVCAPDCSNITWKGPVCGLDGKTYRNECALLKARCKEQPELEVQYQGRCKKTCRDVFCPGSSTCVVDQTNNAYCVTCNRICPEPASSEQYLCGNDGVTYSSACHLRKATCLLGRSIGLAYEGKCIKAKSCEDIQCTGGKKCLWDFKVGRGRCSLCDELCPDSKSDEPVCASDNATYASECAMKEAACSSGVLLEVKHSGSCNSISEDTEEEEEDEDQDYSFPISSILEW

[6] = biological target: Fibroblast growth factor 2 (Homo sapiens) (UniProt P09038); assay: basic fibroblast growth factor binding to printed compounds – biochemical, small-molecule microarray, 635/667 nm fluorescence, primary screen (AID 1133); conditions: FGF2, fluorescence 635/667, higher = more signal
Sequence of Fibroblast growth factor 2 (Homo sapiens) (P09038 whole entry, looked up): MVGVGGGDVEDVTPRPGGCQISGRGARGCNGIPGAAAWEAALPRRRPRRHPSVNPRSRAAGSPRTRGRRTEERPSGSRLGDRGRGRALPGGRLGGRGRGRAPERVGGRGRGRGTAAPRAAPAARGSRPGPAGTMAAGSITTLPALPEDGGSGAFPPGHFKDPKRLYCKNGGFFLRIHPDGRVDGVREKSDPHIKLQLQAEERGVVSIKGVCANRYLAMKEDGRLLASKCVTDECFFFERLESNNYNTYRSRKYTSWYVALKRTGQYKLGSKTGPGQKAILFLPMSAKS

[7] = JC-1 mitochondrial potential readout, lung cancer cells – cell-based, A549, JC-1 fluorescence, basal, 24 h, 100 nL, profiling panel (AID 1138); conditions: higher = more signal;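 note: A549 lung adenocarcinoma cells under basal conditions with no added stimulus; test concentration not given here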
[8] = test system: Lefty1; assay: Lefty1 protein binding to printed compounds – biochemical, small-molecule microarray, 635/667 nm fluorescence, primary screen (AID 1139); conditions: fluorescence 635/667, higher = more signal
[9] = test system: wheat germ agglutinin (Triticum aestivum), Alexa647-labelled; assay: Alexa647-WGA lectin binding to printed small molecules – biochemical, small-molecule microarray, 635/667 nm fluorescence, artefact control for SMM control-protein annotation, profiling panel (AID 1140); conditions: WGA-A647 binding, 635 nm fluorescence, higher = more signal;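 note: score merges 667 nm feature emission with signal to noise over triplicate slides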
[10] = biological target: Luciferin 4-monooxygenase (Photinus pyralis) (UniProt P08659); assay: inhibition of purified Photinus pyralis luciferase – biochemical, luminescence, purified enzyme, 2006 set, primary screen (AID 1141); conditions: purified firefly luciferase, SteadyGlo luminescence, 30 min; higher = more signal, called active from +8 up or from −8 down;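 note: cell-free assay with purified firefly luciferase at 100 ng per well in PBS; test concentration not given here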
Sequence of Luciferin 4-monooxygenase (Photinus pyralis) (P08659 whole entry, looked up): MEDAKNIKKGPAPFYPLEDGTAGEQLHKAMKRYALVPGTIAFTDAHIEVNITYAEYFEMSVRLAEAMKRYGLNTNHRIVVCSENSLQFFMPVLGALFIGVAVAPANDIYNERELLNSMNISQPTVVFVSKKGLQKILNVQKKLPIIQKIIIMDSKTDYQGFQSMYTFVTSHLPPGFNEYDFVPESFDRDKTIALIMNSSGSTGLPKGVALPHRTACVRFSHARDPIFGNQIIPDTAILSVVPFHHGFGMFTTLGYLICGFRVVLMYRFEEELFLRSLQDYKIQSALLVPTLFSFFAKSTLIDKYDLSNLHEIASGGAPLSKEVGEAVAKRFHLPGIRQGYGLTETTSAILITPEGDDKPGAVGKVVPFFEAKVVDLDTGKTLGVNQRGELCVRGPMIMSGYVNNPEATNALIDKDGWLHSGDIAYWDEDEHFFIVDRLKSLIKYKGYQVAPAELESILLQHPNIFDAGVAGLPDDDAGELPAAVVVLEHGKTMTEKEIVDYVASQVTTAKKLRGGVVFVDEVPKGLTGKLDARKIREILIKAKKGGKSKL

[11] = test system: Wnt5a (protein binding on small-molecule microarray); assay: small molecules binding Wnt5a protein – biophysical, small-molecule microarray, 635/667 nm fluorescence, primary screen (AID 1142); conditions: 635 nm fluorescence, higher = more signal;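 note: fluorescence read at 667 nm with signal to noise per printed feature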
[12] = ATP-based viability of Huh7 replicon cells – cell-based, CellTiter-Glo luminescence, basal, 48 h, cytotoxicity control for HCV replication inhibitor project, primary screen (AID 1143); conditions: higher = more signal, called active from +8 up or from −8 down;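 note: Huh7 hepatoma cells carrying a hepatitis C replication reporter with no stimulus; test concentration not given here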
[13] = Pseudomonas biofilm growth suppression – PAO1 strain, BacTiter-Glo luminescence, LB-PBS, primary screen (AID 1144); conditions: P. aeruginosa PAO1 biofilm, 12 h, higher = more signal
[14] = basal CRE-LacZ reporter activity in PC12 – cell-based, unstimulated, primary screen (AID 1145); conditions: no forskolin, luminescence, 4.5 h, higher = more signal, called active from +8 up or from −8 down
[15] = forskolin-driven CRE-LacZ activity in PC12 – cell-based, CRE-LacZ reporter, forskolin-stimulated, primary screen (AID 1146); conditions: luminescence, 4.5 h, higher = more signal, called active from +8 up or from −8 down;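 note: PC12 cells with 6xCRE LacZ reporter stimulated by forskolin 10 µM; beta-galactosidase reporter signal reflecting CREB driven transcription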
[16] = biological target: Streptavidin (Streptomyces avidinii) (UniProt P22629); assay: compounds binding control protein streptavidin – biophysical, small-molecule microarray, 635/667 nm fluorescence, artefact control for SMM compound annotation, primary screen (AID 1147); conditions: higher = more signal;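 note: signal reflects streptavidin binding to arrayed compounds as a control protein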
Sequence of Streptavidin (Streptomyces avidinii) (P22629 whole entry, looked up): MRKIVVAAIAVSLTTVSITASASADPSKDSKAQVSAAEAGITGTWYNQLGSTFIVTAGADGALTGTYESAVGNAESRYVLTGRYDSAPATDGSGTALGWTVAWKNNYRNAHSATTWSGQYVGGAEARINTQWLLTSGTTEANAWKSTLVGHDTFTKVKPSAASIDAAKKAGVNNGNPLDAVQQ

[17] = probe aInhba binding on compound microarray – biochemical, small-molecule microarray, 635/667 nm fluorescence, primary screen (AID 1148); conditions: higher = more signal;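 note: score merges 667nm spot fluorescence with signal-to-noise for antibody binding to printed compounds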
[18] = biological target: Torsin-1A (Homo sapiens) (UniProt O14656); assay: TOR1A wild-type binding on microarray – cell lysate, small-molecule microarray, lysate, 635/667 nm, primary screen (AID 1149); conditions: COS7 hTOR1A-WT lysate, 635 nm fluorescence, higher = more signal
Sequence of Torsin-1A (Homo sapiens) (O14656 whole entry, looked up): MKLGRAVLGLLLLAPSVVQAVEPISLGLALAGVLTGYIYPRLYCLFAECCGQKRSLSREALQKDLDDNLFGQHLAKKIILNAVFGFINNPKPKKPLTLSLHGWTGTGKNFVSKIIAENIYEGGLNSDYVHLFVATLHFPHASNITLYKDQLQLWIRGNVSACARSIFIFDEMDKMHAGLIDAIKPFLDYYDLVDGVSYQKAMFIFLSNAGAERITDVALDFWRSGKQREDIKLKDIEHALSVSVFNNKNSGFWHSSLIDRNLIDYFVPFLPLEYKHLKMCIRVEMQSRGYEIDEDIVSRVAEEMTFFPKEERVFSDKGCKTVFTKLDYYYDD

[19] = biological target: Torsin-1A (Homo sapiens) (UniProt O14656); assay: torsin A mutant lysate binding on microarrays – cell lysate, small-molecule microarray, COS7 lysate, 635/667 nm fluorescence, primary screen (AID 1150); conditions: COS7 hTOR1A mutant lysate, 635 nm fluorescence, higher = more signal;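 note: score pools 667 nm emission and signal to noise measuring lysate protein binding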
[20] = test system: Sonic hedgehog protein (Shh); assay: Sonic hedgehog microarray binding compounds – biochemical, small-molecule microarray, 635/667 nm fluorescence, primary screen (AID 1151); conditions: 635 nm fluorescence, higher = more signal;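 note: Shh protein binding to compounds spotted on small-molecule microarray slides; score combines spot fluorescence intensity with signal-to-noise across triplicate slides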

Row | SMILES | composite z-score [1] | composite z-score [2] | composite z-score [3] | composite z-score [4] | composite z-score [5] | composite z-score [6] | z-score [7] | composite z-score [8] | composite z-score [9] | z-score [10] | composite z-score [11] | z-score [12] | z-score [13] | z-score [14] | z-score [15] | composite z-score [16] | composite z-score [17] | composite z-score [18] | composite z-score [19] | composite z-score [20]
1 | COC(=O)[C@H](C)NC(=O)CCC1CC(OC(=O)NCCc2ccc(F)cc2)CC2(CCCC(COC(=O)NCC(c3ccccc3)c3ccccc3)O2)O1 (stereo not given in full) | 0.862 | 1.18 | 0.548 | 0.834 | 0.342 | 0.0725 | 0.549 | 0.483 | 0.958 | 0.467 (inactive) | -0.073 | -0.169 (inactive) | -0.0102 (inactive) | 1.27 (inactive) | -0.187 (inactive) | 0.688 | -0.0044 | -0.311 | 0.387 | 0.282
2 | [N-]=[N+]=NCc1ccccc1[C@@H]1OC(c2ccc(OCCCO)cc2)=N[C@]1(Cc1ccccc1)C(=O)N1CCOCC1 | 2.32 | 1.11 | 0.373 | 0.998 | 1.15 | 0.593 | 1.23 | 0.115 | 1.26 | -0.633 (inactive) | 0.599 | -3.55 (inactive) | 0.369 (inactive) | -0.0017 (inactive) | 0.531 (inactive) | 1.66 | 0.618 | 3.2 | 3.32 | 0.0283
3 | COc1ccc(COC(=O)NN=C2C[C@@H](O)[C@@H](O)[C@@H]3[C@@H]4C(=O)N(Cc5ccc6c(c5)OCO6)C(=O)[C@@H]4CC[C@@H]23)cc1 | -0.272 | -0.568 | 0.256 | 0.144 | -0.989 | -0.922 | 0.982 | -0.86 | 0.247 | -0.283 (inactive) | 0.0183 | -0.797 (inactive) | 0.786 (inactive) | 1.61 (inactive) | -0.41 (inactive) | 1.09 | 0.0028 | -1.15 | -0.686 | -1.07
4 | C#CCCCON=C1C[C@@H](O)[C@@H](O)[C@@H]2[C@@H]3C(=O)N(CCC(=O)OCC)C(=O)[C@@H]3CC[C@@H]12 | -0.264 | -0.0592 | 0.934 | 0.211 | -1.11 | -0.823 | -0.139 | -0.655 | 0.662 | 0.224 (inactive) | 0.109 | 0.402 (inactive) | -0.262 (inactive) | 1.15 (inactive) | -0.0962 (inactive) | 0.842 | 0.027 | -0.343 | 0.612 | -0.948
5 | CCOC(=O)CCN1C(=O)[C@H]2[C@H]3[C@H](O)[C@H](O)CC(=NOC[C@@H](O)COCc4ccco4)[C@H]3CC[C@H]2C1=O | 0.659 | 0.785 | 0.857 | 0.894 | 0.938 | 0.229 | -1.06 | 0.863 | 0.288 | 0.586 (inactive) | -0.0068 | -4.31 (inactive) | -0.284 (inactive) | 1.41 (inactive) | 0.749 (inactive) | 0.0794 | -0.0627 | 0.291 | 0.18 | 0.856
6 | CCN1C(=O)[C@H]2[C@H]3[C@H](O)[C@H](O)CC(=NOC[C@@H](C)[C@H](OCc4ccccc4)C(C)C)[C@@H]3CC[C@H]2C1=O | 0.0486 | 0.472 | -0.0745 | 0.58 | -0.0316 | -0.109 | -0.925 | 0.192 | 0.564 | 0.646 (inactive) | 0.0339 | -0.994 (inactive) | 0.683 (inactive) | 0.513 (inactive) | 0.435 (inactive) | 0.251 | -0.0458 | 0.221 | 1.05 | 0.119
7 | CC(C)OC(=O)C=C1C[C@@H](c2ccc(C#N)cc2)O[C@@H](c2ccc(C#N)cc2)O1 | 1.48 | 1.22 | 0.704 | 0.978 | 1.31 | 0.267 | -0.356 | 0.48 | 0.972 | -0.178 (inactive) | 0.923 | -2.6 (inactive) | 0.618 (inactive) | 2.74 (inactive) | 0.421 (inactive) | 0.77 | 0.165 | 1.99 | 2.06 | 0.292
8 | O=C1[C@H]2[C@H]3[C@H](O)[C@H](O)CC(=NOCc4ccccc4)[C@@H]3CC[C@H]2C(=O)N1Cc1ccccc1 | -0.0529 | 0.719 | 0.166 | -0.757 | 0.371 | 0.47 | -0.806 | 0.597 | 0.0885 | 1.09 (inactive) | -0.0408 | 0.0627 (inactive) | 0.76 (inactive) | 0.155 (inactive) | 0.663 (inactive) | 0.336 | -0.128 | -0.0549 | 0.282 | 0.84
9 | O=C1C2=CC[C@H]3C(=O)N(Cc4ccc5c(c4)OCO5)C(=O)[C@H]3[C@H]2[C@H](O)[C@@H]2O[C@H]12 | 1.06 | 0.383 | 0.009 | 0.459 | 0.281 | 0.597 | 0.738 | 0.408 | -0.0306 | -0.272 (inactive) | -0.0194 | 0.279 (inactive) | -0.0992 (inactive) | -0.385 (inactive) | -0.454 (inactive) | 0.57 | -0.0933 | 0.475 | 0.677 | 0.495
10 | CCCC[C@H]1OB(O)C[C@H]2C1=C(C)C[C@H]1C(=O)N(C)C(=O)[C@H]12 | -0.0755 | 0.739 | 0.248 | 0.615 | 0.931 | 1.31 | 0.445 | 0.794 | 0.556 | -0.769 (inactive) | 0.224 | 0.0813 (inactive) | -0.0729 (inactive) | -0.237 (inactive) | 1.23 (inactive) | -0.174 | -0.0221 | 0.697 | -0.102 | 0.948

Source: PubChem BioAssay
